# Reference: the supplement of paper PMC10681739
# Molecular target: T1, ETS1 (UniProt P14921)
# T1 sequence: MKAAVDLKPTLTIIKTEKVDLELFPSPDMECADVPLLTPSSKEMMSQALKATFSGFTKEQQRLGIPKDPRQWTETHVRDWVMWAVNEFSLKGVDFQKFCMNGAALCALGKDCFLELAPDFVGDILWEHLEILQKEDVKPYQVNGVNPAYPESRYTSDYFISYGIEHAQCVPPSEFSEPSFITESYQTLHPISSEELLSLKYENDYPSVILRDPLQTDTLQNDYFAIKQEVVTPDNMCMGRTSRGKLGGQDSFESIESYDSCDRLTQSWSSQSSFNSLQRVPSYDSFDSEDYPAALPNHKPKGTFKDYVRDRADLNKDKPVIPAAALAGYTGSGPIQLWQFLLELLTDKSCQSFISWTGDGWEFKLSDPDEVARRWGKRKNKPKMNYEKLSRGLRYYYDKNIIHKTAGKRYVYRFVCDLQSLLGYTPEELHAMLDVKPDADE
# Assay: ETS1 binding intensity (PBM fluorescence), ETS1 alone (arbitrary fluorescence units); higher = stronger binding
# Settings: ETS1 concentration 1 nM; RUNX1 concentration 0 nM
# 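Throughout, for RUNX1 binding intensity (PBM fluorescence), RUNX1 alone: Full-length recombinant human RUNX1 bound to double-stranded 36-bp genomic probes on a high-density microarray, scored as Alexa488 fluorescence per spot via anti-RUNX1 antibody, median of four replicate spots.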
row,Sequence,ETS1 binding intensity
1,CCGGCAGGAAGTTAGCATGGGCGGACCACACGGGGG,1400
2,TGCCTCACCTCACATCCGTTTGTGGCTGCCGAGTGC,1090
3,CGGTTCCGGCGCCTGAAGTTTTAGCTGCGGTGGCGG,347
4,GTGGGGCGGGCTTCCGGCGCTCCCACCGCGAGCCGA,921
5,TGTCTTCAGGAAGTGTAGCAGGTGTTGAGGTCAAGC,900
6,CTGCTTCCGGCCCCGGGGTTCGCTACCCCACAATCC,1210
7,TTTAGACACCGCTTCCTGCCACAAGCCCAAGACTTA,758
8,CCCGTTCTCCGGAAGTGCGCGGGTTGGAGCTGAAGC,4390
9,TCCAGTGCCGCCGCCGGAAAACCGCAGCGGCGGCGG,887
10,GCGCAAGGATCCGGTTTGTTGTGGTGTGGGGAGGGG,517
11,AAAATTAAAGCAGGAAGTAATCAACCACATCAAATG,3130
12,TCGGAGACGGCGAAAGGAAACCGCAAGGAGGCCACC,642
13,CTTTCGGGGGCGGAAGTTGCGGTGCATTGTAGGTTC,7760
14,GGCTCGGCAAACATCCGGCTCCGCGGTGGAACGGGA,1430
15,CAGCACGCAGGAAGCACATGTGGTGGGGCTCTTCCA,674
16,TCTCTTCCTGTGATGGAAATACATTGAGGTTTGCGA,523
17,GGGTCCTTCCGGGTTTTGTGTCGAATCTGCGGCGGC,486
18,GTAAATAAAGAGGAAGTCCCTATGCGGGGGATGGGG,1910
19,GGTTGTAAGTTCACAGGATGTGGTGTGTCCCTGTGG,4130
20,CTTCACTATGCATCCTGTACTGCAACCACACCAAAC,587

row,Sequence,ETS1 binding intensity
1,TGCGAGCACCCGGAAGCCGCTTGCGGGCTCCCGGAG,2840
2,TGGCTGTGTCCCGGAAGTGGTCATAAGCTGGGTCCC,8520
3,AGTTGTGTTTTAGGATGTGGTCAAAGCCCAACAGAG,581
4,CCCTCATCTTCCTGCTTCAGGCAGCTGTGGTTTACC,420
5,TGTCTCTGCCGCCGGAAACCGCGCCGTAGATCATGC,5360
6,ATGGGTACAGGATTTCCTTTTGTGGTGATGAAAATG,697
7,GTTGAGTAGTGACAGGAAGTGACCGCAAGGGGGCGC,10700
8,ATAGAAACTACAGGAAATACTGTGGTCAGGTTTTGA,2770
9,GCTCGGAAATACCAATATTGGGCTGTGGTATTTGAA,412
10,GCTCTGCAGGATGTGGCTGTGACCGCAGTGAGGAGC,1290
11,TCAATAAGACAGGATGTTCTCCAACCGCATTAAGCT,3270
12,AGCTTGCTTCCTGTCCCCAAAACCCACAGCACACGG,688
13,GGGCGGAAGTGCGTCACTATGTCCGACCCGCAGTGC,1630
14,ACCTCTCTCACTTCCTACCAGAGAACCACAGCCAAG,538
15,AACCCGGAAGTGGACACGGAGCTCGGCTGCGGCTCC,1750
16,TCAGGGGAGCGAGCAGGAAGTGGTAAGATTTGATAG,3680
17,AAACAGGAAATCACAGCAGCGTTGCGGAGTGGAGCA,1100
18,CAGCGGCCGTCGCGGGAAGTGCGGTCGCCGCGGCCA,500
19,GGTGACACGGCCGGCTTCCTGCCGCAGAGCTCCTGG,719

# Molecular target: RUNX1 (UniProt Q01196)
# Assay: RUNX1 binding intensity (PBM fluorescence), RUNX1 alone (arbitrary fluorescence units); higher = stronger binding
# Settings: RUNX1 concentration 2 nM; ETS1 concentration 0 nM
# Experimental: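 Cooperative gcPBM on 36-bp genomic probes with neighbouring ETS1 and RUNX1 sites. Recombinant human RUNX1 (2 nM) was incubated alone or with ETS1 (25 nM) and detected with anti-RUNX1 antibody plus Alexa488 secondary. Values are medians over 4 replicate spots; the RUNX1+ETS1 data were normalised to the RUNX1-only data. The probes sit in constant array flanks that are not printed.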
# Sequence of RUNX1 (Q01196 whole entry): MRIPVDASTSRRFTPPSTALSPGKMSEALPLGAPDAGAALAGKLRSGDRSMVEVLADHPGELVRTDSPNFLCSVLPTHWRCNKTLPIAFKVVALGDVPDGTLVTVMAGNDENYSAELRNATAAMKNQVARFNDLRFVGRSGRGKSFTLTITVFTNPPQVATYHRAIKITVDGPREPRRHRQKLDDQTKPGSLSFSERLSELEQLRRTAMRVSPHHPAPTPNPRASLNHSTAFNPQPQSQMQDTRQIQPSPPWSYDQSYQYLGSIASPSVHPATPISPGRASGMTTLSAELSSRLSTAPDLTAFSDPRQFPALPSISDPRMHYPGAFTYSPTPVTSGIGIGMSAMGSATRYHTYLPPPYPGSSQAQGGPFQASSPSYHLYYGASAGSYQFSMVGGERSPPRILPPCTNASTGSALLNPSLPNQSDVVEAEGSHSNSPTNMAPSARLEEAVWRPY
row,Sequence,RUNX1 binding intensity
1,CCGGCAGGAAGTTAGCATGGGCGGACCACACGGGGG,1470
2,TGCCTCACCTCACATCCGTTTGTGGCTGCCGAGTGC,950
3,CGGTTCCGGCGCCTGAAGTTTTAGCTGCGGTGGCGG,794
4,GTGGGGCGGGCTTCCGGCGCTCCCACCGCGAGCCGA,790
5,TGTCTTCAGGAAGTGTAGCAGGTGTTGAGGTCAAGC,703
6,CTGCTTCCGGCCCCGGGGTTCGCTACCCCACAATCC,981
7,TTTAGACACCGCTTCCTGCCACAAGCCCAAGACTTA,918
8,CCCGTTCTCCGGAAGTGCGCGGGTTGGAGCTGAAGC,760
9,TCCAGTGCCGCCGCCGGAAAACCGCAGCGGCGGCGG,5970
10,GCGCAAGGATCCGGTTTGTTGTGGTGTGGGGAGGGG,814
11,AAAATTAAAGCAGGAAGTAATCAACCACATCAAATG,761
12,TCGGAGACGGCGAAAGGAAACCGCAAGGAGGCCACC,4180
13,CTTTCGGGGGCGGAAGTTGCGGTGCATTGTAGGTTC,955
14,GGCTCGGCAAACATCCGGCTCCGCGGTGGAACGGGA,785
15,CAGCACGCAGGAAGCACATGTGGTGGGGCTCTTCCA,742
16,TCTCTTCCTGTGATGGAAATACATTGAGGTTTGCGA,787
17,GGGTCCTTCCGGGTTTTGTGTCGAATCTGCGGCGGC,784
18,GTAAATAAAGAGGAAGTCCCTATGCGGGGGATGGGG,850
19,GGTTGTAAGTTCACAGGATGTGGTGTGTCCCTGTGG,827
20,CTTCACTATGCATCCTGTACTGCAACCACACCAAAC,1350

row,Sequence,RUNX1 binding intensity
1,TGCGAGCACCCGGAAGCCGCTTGCGGGCTCCCGGAG,701
2,TGGCTGTGTCCCGGAAGTGGTCATAAGCTGGGTCCC,730
3,AGTTGTGTTTTAGGATGTGGTCAAAGCCCAACAGAG,910
4,CCCTCATCTTCCTGCTTCAGGCAGCTGTGGTTTACC,1070
5,TGTCTCTGCCGCCGGAAACCGCGCCGTAGATCATGC,945
6,ATGGGTACAGGATTTCCTTTTGTGGTGATGAAAATG,913
7,GTTGAGTAGTGACAGGAAGTGACCGCAAGGGGGCGC,1860
8,ATAGAAACTACAGGAAATACTGTGGTCAGGTTTTGA,822
9,GCTCGGAAATACCAATATTGGGCTGTGGTATTTGAA,911
10,GCTCTGCAGGATGTGGCTGTGACCGCAGTGAGGAGC,1520
11,TCAATAAGACAGGATGTTCTCCAACCGCATTAAGCT,854
12,AGCTTGCTTCCTGTCCCCAAAACCCACAGCACACGG,893
13,GGGCGGAAGTGCGTCACTATGTCCGACCCGCAGTGC,706
14,ACCTCTCTCACTTCCTACCAGAGAACCACAGCCAAG,1490
15,AACCCGGAAGTGGACACGGAGCTCGGCTGCGGCTCC,705
16,TCAGGGGAGCGAGCAGGAAGTGGTAAGATTTGATAG,696
17,AAACAGGAAATCACAGCAGCGTTGCGGAGTGGAGCA,754
18,CAGCGGCCGTCGCGGGAAGTGCGGTCGCCGCGGCCA,871
19,GGTGACACGGCCGGCTTCCTGCCGCAGAGCTCCTGG,768
